In PubChem BioAssay (NCI):
The panel holds about 83,000 compounds, 20% with a hit somewhere; the sample as a whole holds those more often.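 Activity criterion: percent growth below 10, measured after cells in 96-well plates were exposed to a single compound concentration for 48 hours.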 Values without a mark were called inactive. The source made the active and inactive calls.

System: HL-60(TB) leukemia
Assay: NCI-60 one-dose screen, 48 h (100 = growth as untreated, 0 = no growth, -100 = all killed)
Settings: 10 µM unless noted

CN(C)c1ccc(/C=C(\C#N)c2cc3ccccc3[nH]2)cc1
growth: 22.2%

CC/C(=C(/c1ccc(O)cc1)c1ccc(OCCN2CCCCCC2)cc1)c1ccc(Cl)cc1
growth: 53.9%

O=[N+]([O-])c1ccc(-c2nc(Cl)c3c(n2)CCCC3)o1
growth: 93.8%

CC(C)(C)c1nn(-c2ccccc2)c2c1CC1(CN2Cc2ccc(Cl)cc2)C(=O)c2ccccc2C1=O
growth: 90.8%

CCc1ccc(/C(C#N)=C/C=C/c2ccccc2)cc1
growth: -1.39% (active)

Cc1ccc(O)c(C(=O)c2ccccc2)c1
growth: 73.1%

COc1cc(OC)cc(N2C(=O)N(Cc3ccc(C(C)(C)C)cc3)c3ccccc3S2(=O)=O)c1
growth: 67.9%

Cc1[nH]c(-c2nc3ccccc3[nH]2)c(C)c1C(=O)N1CCOCC1
growth: 111%

C/C(=N\Nc1nc(C)cs1)c1cc2ccccc2o1
growth: 83.4%

CC/C=C\C[C@H](O)C/C=C1/C(=O)C(Cl)=C[C@@H]1C/C=C\CCCC(=O)OC
growth: -2.33% (active)

O=C(CCCN1CCOCC1)Nc1ccc(Cn2nnc3c2C(=O)c2nnn(Cc4ccc(NC(=O)CCCN5CCOCC5)cc4)c2C3=O)cc1
growth: -7.47% (active)

COc1ccc2c(c1)C(C)Cc1c(Cl)ncnc1N2C (stereo unspecified)
growth: -0.632% (active)

CC(C)(C)c1cc(O)c(O)c(C(C)(C)C)c1
growth: 4.04% (active)

Cc1c(Cl)cccc1C(=O)Nc1nc2c(s1)CN(C(=O)c1ccc(C(F)(F)F)cc1)CC2
growth: -21.8% (active)

O=C(O)c1nn(-c2ccc(Cl)cc2)nc1N1CCCC1
growth: 97%

c1ccc(-c2cn3nc(-c4c[nH]c5ccccc45)sc3n2)cc1
growth: 95.1%

Cc1ccc(NC(=O)CCl)cc1Cl
growth: 106%

Nc1nc(Nc2ccccc2SSc2ccccc2Nc2nc(N)nc(C(Cl)(Cl)Cl)n2)nc(C(Cl)(Cl)Cl)n1
growth: 11.5%

N=C(N)c1ccc(-c2ccc(-c3ccc(Cl)cc3Cl)s2)nc1
growth: -35.7% (active)

O=[N+]([O-])c1cc(Br)cc2c1[nH]c1ccc(Br)cc12
growth: 85%

C=C1C(=O)O[C@H]2[C@H]1CC/C(COC(=O)c1cc(OC)c(OC)c(OC)c1)=C\CC[C@@]1(C)O[C@@H]21
growth: -65.1% (active)

CC1=C(C(=O)OCC2CCN(C(=O)OC(C)(C)C)CC2)[C@H](c2cccc(C#N)c2)C2=C(CC(C)(C)CC2=O)N1
growth: 27.5%

Nc1ccc(S(=O)(=O)Nc2ccnn2-c2ccccc2)cc1
growth: 102%

c1ccc(-c2cn3c(ccc4ccccc43)n2)cc1
growth: 24.4%

OC(COCc1ccccc1)COCc1ccccc1
growth: 91.8%

O=P(OCCCl)(OCCCl)C(O)c1ccccc1Cl (stereo unspecified)
growth: 96.2%

COc1ccc(-c2cc(-c3ccc(N(C)C)cc3)nc(NC(=O)c3ccncc3)n2)cc1
growth: 113%

COc1ccc2cc(C(C)C(=O)Nc3ccc(S(=O)(=O)Nc4cc(C)on4)cc3)ccc2c1 (stereo unspecified)
growth: 143%

Fc1ccc(-c2cnc3nonc3n2)c(F)c1
growth: 7.84% (active)

FC(F)(F)Oc1ccc2c(c1)C[C@H]1C[C@@H](c3ccoc3)N2O1
growth: 104%

COC(=O)C(Cc1ccccc1)NC(=O)NC(=O)NC(=O)CI (stereo unspecified)
growth: -51.3% (active)

O=C1Nc2ccc(Cl)cc2/C1=C/c1cccs1
growth: 98%

ClC(Cl)c1nc(-c2ccccc2)n2nc(-c3ccccc3)cc2n1
growth: -7.03% (active)

FC(F)(F)c1ccc2c(Nc3cccc(C4CC(c5ccccc5)=NN4c4ccc(Cl)cc4)c3)ccnc2c1 (stereo unspecified)
growth: 36.5%

COc1ccc(/C=C2\SC(=O)N(CN3CCN(c4cc5c(cc4F)c(=O)c(C(=O)O)cn5C4CC4)CC3)C2=O)cc1
growth: 109%

O=S(=O)(Nc1ccc(-n2cnc3cc(-c4ccc(O)cc4)ccc32)cc1)c1ccccc1
growth: 79%

CN1CCN(CC(=O)Nc2nc3c(s2)Nc2cc(Cl)c(Cl)cc2NC3=O)CC1
growth: 81.9%

COc1ccc2cc(C(=O)N3CCC([C@@H](C)C(=O)NCc4ccc5c(c4)OCO5)CC3)[nH]c2c1
growth: 91% [50 µM]

CC1(C)CC[C@]2(C(=O)OC(=O)[C@]34CCC(C)(C)C[C@@H]3C3=CC[C@@H]5[C@@]6(C)CCC(=O)C(C)(C)[C@@H]6CC[C@@]5(C)[C@]3(C)CC4)CC[C@]3(C)C(=CC[C@@H]4[C@@]5(C)CCC(=O)C(C)(C)[C@@H]5CC[C@]43C)[C@H]2C1
growth: 6.37% [100 µM] (active)

COc1cc(C2NN=C3c4ccccc4CCC32)cc(OC)c1OC (stereo unspecified)
growth: 74.1%

Cc1ccc(Cc2cnc(NC(=O)c3cc(C)oc3C)s2)cc1
growth: 79.1%

CC1(C)COB(OCC(C)(C)COB2OCC(C)(C)CO2)OC1
growth: 101%

O=C1c2ccccc2C(=O)c2sc(Nc3cccc(Cl)c3)nc21
growth: -18.7% (active)

O=C(Nc1ccc(-n2cc(-c3ccncc3)c(-c3ccc(O)c(Cl)c3)n2)cc1)c1cc(Cl)cc(Cl)c1
growth: 28.1%

COc1cccc(-c2nc(-c3ccc(NC(=O)OC(C)C)cc3)[nH]c2-c2ccnc(Br)c2)c1
growth: -39.9% (active)

COc1ccc(-c2ncnc3c2ncn3CC#CCCl)cc1
growth: 48.8%

N#Cc1c(-c2ccccc2)cc(-c2ccccc2)n(CCCCC(=O)O)c1=O
growth: 102%

Cc1ccc(S(=O)(=O)CCCl)cc1
growth: 91.7%

CC[C@@H](C(=O)[C@H](C)[C@H](O)[C@@H](C)[C@H]1O[C@H]([C@@H](CC)C(=O)N(CC)CC)CC[C@H]1C)C1O[C@]2(C=C[C@@H](O)[C@]3(CC[C@@](C)([C@H]4CC[C@](O)(CC)[C@H](C)O4)O3)O2)[C@H](C)C[C@@H]1C (stereo partly specified)
growth: -28.8% (active)

CCN1C(=O)N(CC)C2C1N=C(SC)N2/N=C/C=C/c1ccccc1OC (stereo unspecified)
growth: -13.4% (active)

CCCCCC(=O)OCc1ccccc1
growth: 89.4%

CNC(=O)c1cc(Oc2ccc(NC(=O)Nc3ccc(Cl)c(OC4CCCCC4)c3)c(F)c2)ccn1
growth: 82.9%

CN1CCN(Cc2ccc(NC(=O)c3cncc(C#Cc4cncn5ccnc45)c3)cc2C(F)(F)F)CC1
growth: 20.2%

O=C1CC[C@@H](C(=O)N[C@H]2CSSC[C@@H](C(=O)NCCc3ccccc3)NC(=O)[C@H](Cc3ccccc3)NC(=O)[C@@H]3CCCN3C(=O)[C@@H]3CCCN3C2=O)N1
growth: 76.3%

CCCS(=O)(=O)c1nc(NC2CC2)cc(-c2ccc3c(ccn3C3CC(C)(C)NC(C)(C)C3)c2)n1
growth: -61.7% (active)

Nc1nc(Cl)nc2c1ncn2C1O[C@H](CO)[C@@H](O)[C@@H]1F (stereo partly specified)
growth: -34.8% (active)

CCOC(=O)C(=Cc1ccccc1[N+](=O)[O-])C(=O)OCC
growth: -26.5% (active)

COc1cc(N2CCC(N3CCN(C)CC3)CC2)ccc1Nc1ncnc(Nc2ccccc2S(=O)(=O)C(C)C)n1
growth: 102%

COc1ccc(-n2nnnc2-c2cn[nH]c2C(F)(F)F)cc1
growth: 98.3%

CC(C)N1CC(=O)N2CSCC2C1=O (stereo unspecified)
growth: 102%

CCOc1cccc(/C=N/NC(=O)C(=O)Nc2cccc(C(F)(F)F)c2)c1O
growth: 11.2%

C[C@]12C[C@H](O)[C@H]3[C@@H](CCC4=CC(=O)CC[C@@]43C)[C@@H]1CC[C@@H]2C(=O)CO
growth: 81.8%

Cc1ccc(-c2c3c(N)nc(-c4cccnc4)nc3nc3c2c(C)nn3-c2ccccc2)cc1
growth: 95.6%

COc1cccc(-c2nc3sccn3c2-c2ccnc(NCCCNS(=O)(=O)c3ccc(F)cc3)c2)c1
growth: -13.5% (active)

CCc1c(C)[nH]c(=O)c(C(N)=O)c1C#N
growth: 102%

CCCCC1=C(Br)C(=O)c2nc(C)ccc2C1=O
growth: 77%

N#Cc1ccccc1-c1ccc(CN2C(=O)S/C(=C\c3ccc(Br)cc3)C2=O)cc1
growth: 96.2%

O=C1C2=C(CCN(Cc3ccccc3)C2)N2CCN=C2N1Cc1ccc(C(F)(F)F)cc1
growth: 20.4%

CC(C)C(C(=O)NCCN1CCOCC1)N1C(=O)/C(=C/c2ccc(Br)cc2)SC1=S (stereo unspecified)
growth: 101%

CN(C)c1ccc(/C=N/N=C(N)N)cc1
growth: 59.2%

Nc1nc2c(c(=O)[nH]1)C(c1ccc3c(c1)OCO3)C=C(C(=O)O)N2 (stereo unspecified)
growth: 111%

COc1ccc2[nH]cc(-c3nc(-c4c[nH]c5ncccc45)cs3)c2c1
growth: 13.9%

COc1ccc(C(=O)Cn2c(C(=O)c3ccccc3)nc3ccccc32)cc1
growth: -27.5% (active)

CCN1CCN(c2nc3ccccc3c3c(=O)c4cc(F)ccc4sc23)CC1
growth: 104%

COc1cc2cc(Oc3ccc(NC(=O)Nc4ccc(Cl)c(C(F)(F)F)c4)cc3)c(C)nc2cc1OCCN1CCOCC1
growth: 11%

Cn1cc(-c2[nH]c3cc(NC(=O)[C@H](N)C4CCCCC4)cc4c3c2C=NNC4=O)cn1
growth: -55.8% (active)

COc1ccc(C(=O)n2nc(/C=C/c3ccc(O)c(OC)c3)cc2/C=C/c2ccc(O)c(OC)c2)cc1
growth: -15.6% (active)

CCN1C(=S)N(c2ccccc2)C2C1NN=c1s/c(=C3\C(=O)N(C(C)C)c4ccccc43)c(=O)n12 (stereo unspecified)
growth: 96.6%

COc1ccc(/C=C\c2cc(OC)c(OC)c(OC)c2)cc1OC(=O)c1cccc(Cn2cc(CCOC(=O)c3cccc(Cn4nnc5c4C(=O)c4ccccc4C5=O)c3)nn2)c1
growth: -21.9% (active)

Fc1ccc(Nc2nnc(-c3ccc(Cl)cc3)o2)cc1
growth: 91.4%

CC(=O)c1ccc(-n2c(-c3cc(-c4ccsc4)n[nH]3)n[nH]c2=S)cc1
growth: 112%
